# Measured values taken from PubChem BioAssay AID720706 (Broad Institute, 2013).
# The whole screen tested about 350,000 compounds, of which about 5,500 (1.6%) were called active.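 Rule for the calls: active = significant combined selectivity score with lowered wild-type GFP, culture density cut under 30%, mutant RFP and density less affected; inactive = any of these conditions unmet.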 For the sample, actives were picked, then their nearest neighbours and some compounds at random.
# Assay: GFP drop in mixed WT/humanized-ribosome E. coli culture – GFP/RFP fluorescence, OD600, single point, bacterial rRNA inhibitor project, primary screen (AID 720706)
# Settings: E. coli WT GFP vs humanized-ribosome RFP mutants, 24 h; GFP signal change (wild-type ribosome): stronger effect = lower value, DMSO median 0, no signal -100; OD600 change: measured here: OD600 growth, DMSO median 0, no signal -100; RFP signal change: measured here: RFP humanized mutant strains, DMSO median 0, no signal -100, concentration not given here
Compound,GFP signal change (wild-type ribosome),OD600 change,RFP signal change
N#Cc1cccc(-c2ccc(C3[C@@H]4CNC[C@H]3N4)cc2)c1 (some centres undefined),-0.575% (inactive),6.2%,2%
O=S(=O)(Nc1ccc(OC(F)(F)F)cc1)c1cccc2nonc12,-39% (active),-15.7%,-10.9%
CC(CC(=O)N1CCN(S(=O)(=O)c2ccccc2)CC1)n1cncn1 (centres undefined),5.03% (inactive),0.845%,-1.68%
CC1CCN(C(=O)CCNC(=O)c2ccccc2)CC1,9.31% (inactive),16.3%,-0.0995%
Nc1nc(SCC(=O)NCCN2CCOCC2)nc2sc3c(c12)CCC3,4% (inactive),8.61%,-0.37%
CC(C)NC(=O)Nc1ccc2c(c1)CC(=O)N(C)C[C@@H](C)[C@@H](CN(C)C(=O)OC(C)(C)C)O2,2.38% (inactive),4.01%,0.746%
COC(=O)c1c(-c2ccc(C)cc2)csc1N,-1.07% (inactive),-0.1%,43.8%
COc1cccc(NC(=O)Nc2ccc3c(c2)OC[C@@H](C)NC[C@@H](C)[C@H](OC)CN(C)C3=O)c1,0.255% (inactive),0.1%,2.58%
O=C(NCCc1c[nH]c2ccccc12)C1CCN(Cc2ccc(Br)cc2)CC1,-52.8% (inactive),-78.6%,-12.4%
CCOC(=O)c1ccn(S(=O)(=O)c2ccc(C)cc2)c1-c1ccccc1,-4.05% (inactive),-26.5%,-5.7%
C[C@@H]1CN([C@H](C)CO)C(=O)c2c(c3ccccc3n2C)-c2ccccc2CO[C@@H]1CN(C)Cc1ccccc1C(F)(F)F,3.48% (inactive),-2.02%,-4.51%
CN1c2ccc(-c3ccccc3F)cc2[C@@H]2[C@@H](CCN2C(=O)CN2CCOCC2)[C@H]1CO,-2.46% (inactive),-0.94%,-0.302%
CCNC(=S)N1CCN(CCN=CC2=C(O)CC(C)(C)CC2=O)CC1,9.96% (inactive),0.25%,-7.06%
COc1ccc(-c2ccc3n(c2=O)C[C@@H]2[C@@H](CO)[C@H](C(=O)Nc4ccccc4)[C@H]3N2C)cc1,-5.3% (inactive),-0.765%,-2.67%
CC(C)NC(=O)Nc1ccc2c(c1)C(=O)N(C)[C@@H]1CC[C@H](CC(=O)NCC3CCCCC3)O[C@@H]1CO2,-0.35% (inactive),-6%,0.584%
O=C(CCc1c[nH]c2ccccc12)NCCOc1ccccc1,7.54% (inactive),3.6%,0.609%
CC1CN(c2nc(Nc3ccccc3)nc(N)c2[N+](=O)[O-])CC(C)O1 (centres undefined),-35.4% (inactive),-33.8%,-0.525%

Compound,GFP signal change (wild-type ribosome),OD600 change,RFP signal change
CC[C@@H]1CC=CC[C@H](C)Oc2ccccc2C(=O)N(C)[C@H](Cc2ccccc2)C(=O)N1 (mixture of isomers),-6.42% (inactive),-18.3%,-6.01%
CCOC(=O)CNC(=O)/C(=C\c1ccc(F)cc1)NC(=O)c1ccccc1,7.79% (inactive),7.99%,-0.754%
CC1(C(=O)NS(=O)(=O)c2ccc3ccccc3c2)CCN1C(=O)C1(c2ccc(Cl)cc2)CCC1 (centres undefined),-33.2% (inactive),-59.6%,-12.6%
O=C(COC(=O)Cc1ccc(Cl)cc1Cl)NCc1ccco1,-17.4% (inactive),-6.25%,0.815%
COc1ccc2c(c1)c1ncn(Cc3ccccn3)c(=O)c1n2C,-22.5% (active),-10.5%,-3.41%
CCN(CC)C(=O)c1sc2nc(-c3ccccc3)ccc2c1N,-15.6% (active),-3.66%,4.88%
COc1ccc2c3c(n(C)c2c1)[C@@H](CO)N(C(=O)Nc1ccccc1F)CC31CCN(C(=O)c2ccccc2F)CC1,-2.62% (inactive),-3.48%,-0.298%
COC(=O)c1c(C)oc(C)c1S(=O)(=O)NCc1ccc(Cl)cc1,-11.3% (inactive),-4.55%,-0.764%
COc1ccc(-c2n[nH]c3c2CN(C(=O)c2ccc(F)cc2)CC3)cc1,-24% (active),-10.1%,-0.0738%
COc1cccc(C(=O)c2cc3ccc(O)cc3oc2=O)c1,-30.5% (active),-15%,1.31%
COc1ccc(-c2ccc([C@@H]3[C@@H](CO)N4C(=O)CN(Cc5ccccc5)C[C@@H]34)cc2)cc1,0.0065% (inactive),-2.91%,0.737%
CC(C)(C)NC(=O)NC(=O)COC(=O)Cc1c(F)cccc1Cl,-13.1% (inactive),-4.75%,3.43%
Cc1ccccc1-n1nnnc1SCCCC(=O)c1ccc(F)cc1,-23.1% (active),-14.2%,-2.44%
CCN(CC)S(=O)(=O)c1ccc(N2CCCC2)c(NC(=O)c2ccc([N+](=O)[O-])o2)c1,-27.2% (active),5.04%,9.95%
C[C@@H]1CN([C@H](C)CO)C(=O)c2cc(NC(=O)NC3CCCCC3)ccc2O[C@H]1CN(C)C(=O)Nc1ccccc1,5.36% (inactive),10.1%,2.7%
CC(C)(C)C1CCC(=NNC(=O)c2cc(-c3ccccc3)n[nH]2)CC1 (centres undefined),-8.44% (inactive),6.81%,-1.93%
